This note sets out measurements from PubChem BioAssay AID2675 (National Center for Advancing Translational Sciences (NCATS), 2010).

Among all 280,000 compounds or so, about 100 (0.036%) were called active. Inconclusive results (about 11%) are left out. Calls come from the whole dose curve; as a rule, active = well fitted inhibition curve with a large enough effect in the signal ratio, with a control signal flat (not every such curve was filed as active); inconclusive = small, poorly fitted or top-dose-only effect, or effect the other way, or a change in a side signal; inactive = no such curve, though single readings can be large or run the other way; the % refers to the signal ratio. What follows is part of a selection rich in actives, with near analogues and random picks from the rest.
% is set by controls: 0 for no effect and ±100 for the full control effect.

Chain of Muscleblind-like protein 1 (Homo sapiens) (Q9NR56 whole entry, looked up): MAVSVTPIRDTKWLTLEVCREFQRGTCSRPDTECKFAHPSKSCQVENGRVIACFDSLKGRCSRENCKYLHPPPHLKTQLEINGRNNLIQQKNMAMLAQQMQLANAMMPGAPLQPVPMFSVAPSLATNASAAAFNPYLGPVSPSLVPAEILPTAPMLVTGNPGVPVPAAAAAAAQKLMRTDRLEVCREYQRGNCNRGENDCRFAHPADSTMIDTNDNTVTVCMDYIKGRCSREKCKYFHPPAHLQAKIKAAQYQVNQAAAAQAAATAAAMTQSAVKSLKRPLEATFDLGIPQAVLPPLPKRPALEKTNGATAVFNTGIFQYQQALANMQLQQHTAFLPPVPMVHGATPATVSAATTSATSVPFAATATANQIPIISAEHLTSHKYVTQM

The assay has as its target Muscleblind-like protein 1 (Homo sapiens) (UniProt Q9NR56). The experiment in a line: qHTS Assay for Inhibitors of MBNL1-poly(CUG) RNA binding. The conditions noted are these: TR-FRET MBNL1-His/biotin-(CUG)12 binding, 665/545 ratio; series mostly up to 57.5 µM; activity change, negative = inhibition: at the top concentration. From the text: NIH Chemical Genomics Center [NCGC] NIH Molecular Libraries Probe Production Centers Network [MLPCN] MLPCN Grant: R03 MH087421-01 Assay Submitter (PI): Charles Thornton NCGC Assay Overview: Expanded CTG repeats in the 3' untranslated region of the DM protein kinase (DMPK) gene causes type I myotonic dystrophy (DM1). DM1 is a multi-systemic disease with a prevalence of 1/7000. Clinical features include myotonia, progressive muscle weakness and wasting, cardiac arrhythmia, insulin resistance, hypersomnolence, cataracts, and other symptoms. The pathogenic effect of expanded CTG repeats stems from deleterious effects of the mutant transcript. CUGexp mRNA accumulates in nuclear foci and sequesters proteins of the muscleblind family, of which MBNL1 is the most common family member in skeletal muscles. The binding interaction between MBNL1 and CUGexp tracts leads to deregulation of alternative splicing and is therefore a key molecular step in the pathogenesis of DM1. To target this binding interaction, we optimized a protein-RNA binding assay in 1536-well format for identification of small molecule inhibitors of biotinylated (CUG)12 and his-tagged MBNL1 binding. Protein-RNA complex of MBNL1-His and Biotin-(CUG)12 captures the detection reagents terbium-labeled anti-His antibody and streptavidin conjugated XL665. This brings the terbium label within close proximity to XL665 to allow time-resolved fluorescence resonance energy transfer (TR-FRET). Inhibitors of MBNL1-(CUG)12 binding will disrupt TR-FRET.
NCGC Assay Protocol Summary: This is a TR-FRET binding assay with MBNL1-His and Biotin-(CUG)12 RNA. The assay uses a ratiometric measurement. In the presence of MBNL1-(CUG)12 complex, the excitation energy is transferred to the XL665 acceptor label, causing emission at 665nm, while the 545nm donor signal […]. Data were normalized to the controls for basal activity (buffer only) and 100% activity (with MBNL1-(CUG)12). […] The final titration was 92 nM to 58 uM. (3) Add 1 ul of terbium labeled anti-His antibody (0.055 ng/ul final concentration) (4) Add 1 ul of streptavidin-XL665 (5 nM final concentration) (5) Incubate 60 min at room temperature (6) Detect the assay plate in a EnVision plate reader (PerkinElmer) with Ex=340 nm, Em1=665 nm and Em2=545 nm. Keywords: mytonic dystrophy type I, DM1, muscleblind like 1, MBNL1, CUG expansion, protein-RNA binding inhibitor, high throughput screening, MLSMR, MLSCN, NIH Roadmap, qHTS and NCGC
In the case of `CCCCN(CCCC)CCCNC(=O)CN1C(=O)COc2ccc(S(=O)(=O)N3CCC(C)CC3)cc21`, the “activity change, negative = inhibition” value was -14.2% (inactive).
Regarding `COc1ccc(N2CCN(C(=O)[C@@H](NC(=O)c3cc(OC)cc(OC)c3)C(C)C)CC2)cc1`, the “activity change, negative = inhibition” value was 2.58% (inactive).
The value for `O=S(=O)(c1cccc(Cn2nnc(-c3ccc(F)cc3)n2)c1)N1CCOCC1` was -3.65% (inactive); that for `O=C(NCCCN1CCOCC1)c1ccc2c(c1)N(Cc1cccc(F)c1)C(=O)c1ccccc1S2` was 76.5% (inactive); that for `CCC(CC)c1nnc(NC(=O)C2CCN(C(=O)c3ccco3)CC2)s1` was -6.3% (inactive).
The value for `CC(=O)c1ccc(N2CCN(C(=O)C3CCN(S(=O)(=O)c4ccc5c(c4)CC(C)N5C(=O)C4CC4)CC3)CC2)cc1` (stereo not drawn) was 119% (inactive).
The result for `O=[N+]([O-])c1ccc(O)c(/C=N/Nc2ccccc2[N+](=O)[O-])c1` reads 4.22% (inactive); that for `CN(CC(=O)Nc1ccc(F)cc1)C(=O)c1ccc(-c2ccc(Cl)cc2)o1`, 8.57% (inactive); that for `C/C(=N\NC(=O)c1ccoc1C)c1ccccc1O`, -2.77% (inactive).
Take `CCOCCCNc1nc(-c2ccccc2)nc2ccccc12`: the “activity change, negative = inhibition” value is -0.21% (inactive).
The result for `Cc1ccc(CN2CCC(n3nccc3NC(=O)CCCc3ccccc3)CC2)o1` reads 5.27% (inactive).
The result for `O=C(CNc1cccc(S(=O)(=O)N2CCCCC2)c1)Nc1ccccc1F` reads -2.44% (inactive); that for `Cc1cc(Cl)ccc1OCCCC(=O)Nc1cccc(-n2cnnn2)c1`, -0.924% (inactive); that for `COc1ccc(NS(=O)(=O)c2cc(C(=O)Nc3ccccc3C(=O)O)ccc2C)cc1`, -13.3% (inactive).
The result for `Cc1sc2ncn(CC(=O)NCCN(C)C)c(=O)c2c1S(=O)(=O)N1CCC(C)CC1` reads -4.22% (inactive).
With `Cc1ccc(OCC(=O)Nc2ccc(N3CCN(C(=O)c4ccco4)CC3)cc2)c(C)c1`, the “activity change, negative = inhibition” value is -0.689% (inactive).
On to `CCOCCCn1c(SCC(=O)Nc2cc(OC)ccc2OC)nc2ccccc2c1=O`, for which the “activity change, negative = inhibition” value was 0.658% (inactive).
The result for `CC(CCc1ccc(O)cc1)NCc1ccc(Cl)cc1Cl` (stereo not drawn) reads -4.16% (inactive); that for `COc1cccc(NC(=O)C2CCCN(c3ncnc4c3nc3n4CCCCC3)C2)c1` (stereo not drawn), -5.89% (inactive).
As to `COC(=O)c1cc(S(=O)(=O)N2CCN(c3cc(C)ccc3C)CC2)c[nH]1`, the “activity change, negative = inhibition” value is 0.607% (inactive).
The value for `CCOc1ccc(CCNC(=O)CCc2nnc3ccc(N4CCCC4)nn23)cc1OCC` was 13.4% (inactive).
The result for `CCC1Sc2ccc(S(=O)(=O)CCC(=O)NCc3cccs3)cc2NC1=O` (stereo not drawn) reads 5.1% (inactive).
The value for `COc1ccc(CCNC(=O)c2ccccc2OCc2ccccc2)cc1` was -4.43% (inactive).
Turning to `COc1ccccc1CCNS(=O)(=O)c1cn(C)nc1C`, the “activity change, negative = inhibition” value is -8.89% (inactive).
The value for `CCOc1ccc(N(CC(=O)NCCc2ccc(F)cc2)S(=O)(=O)c2ccccc2)cc1` was -2.54% (inactive); that for `Cc1ccc(Cn2c(=N)c(S(=O)(=O)c3ccc(C)cc3)cc3c(=O)n4ccccc4nc32)cc1` was -0.147% (inactive).
The result for `C=CCSc1nc2c(c(=O)[nH]c(=O)n2C)n1Cc1ccccc1` reads 2.71% (inactive); that for `Cc1ccc(-c2csc(NC3OC(=O)c4ccccc43)n2)cc1` (stereo not drawn), -6.54% (inactive).
The result for `Cc1ccc(C)c(NC(=O)c2cc(-c3cc(C)cc(C)c3O)n[nH]2)c1` reads -6.85% (inactive).
As to `COc1cc(Nc2nc3ccc(Cl)cc3n3cnnc23)cc(OC)c1OC`, the “activity change, negative = inhibition” value was -3.17% (inactive).
The result for `CCCCC(CC)CNCc1cccn1CCN1CCOCC1` (stereo not drawn) reads -4.21% (inactive).
Regarding `COc1ccc(OC)c(CNC(=O)Cn2nc(C)c3c(C)n(-c4ccc(C)cc4)nc3c2=O)c1`, the “activity change, negative = inhibition” value is -0.935% (inactive).
The result for `COc1ccc(C(=O)CC(=O)C(=O)Nc2cc([N+](=O)[O-])ccc2OC)cc1` reads 0.59% (inactive); that for `CCOc1ccc(NC(=O)CN2CCN(CC(=O)Nc3ccc(OC)cc3)CC2)cc1`, -6.49% (inactive).
Turning to `O=C(Nc1ccccc1N1CCCC1)c1ccc2ccccc2c1`, the “activity change, negative = inhibition” value is 9.01% (inactive).
The result for `CCOc1ccc(NC(=O)C(C)N2C(=O)c3ccccc3C2=O)cc1` (stereo not drawn) reads 1.24% (inactive).
The value for `O=C(Nc1ccncc1)Nc1ccc(F)cc1` was -18.5% (inactive); that for `CC(=O)c1ccc(NC(=O)c2sc3nc4n(c(=O)c3c2C)CCCCC4)cc1` was 18.1% (inactive); that for `COc1ccc(NC(=O)c2cc([N+](=O)[O-])ccc2NC(=O)CNC2CCCCC2C)c(OC)c1` (stereo not drawn) was 18.6% (inactive).
The result for `CC(C)c1ccc(N(C(=O)c2ccco2)C(C(=O)NC2CCCC2)c2cccnc2)cc1` (stereo not drawn) reads -3.31% (inactive).
Take `Cc1ccccc1N1CCN(S(=O)(=O)c2ccc3ccccc3c2)CC1`: the “activity change, negative = inhibition” value was -4.39% (inactive).
The result for `Cc1ccc(CS(=O)Cc2ccc(C(=O)N3CCOCC3)o2)cc1` (stereo not drawn) reads -11.5% (inactive).
Turning to `CCc1ccc(C(CNc2nc(C(F)(F)F)nc3ccccc23)N(C)C)cc1` (stereo not drawn), the “activity change, negative = inhibition” value was -3.64% (inactive).
Regarding `COc1ccc(N2CCN(C(=O)Cn3cnc4sc(C)c(S(=O)(=O)N5CCOCC5)c4c3=O)CC2)cc1`, the “activity change, negative = inhibition” value was -1.37% (inactive).
The value for `O=C(Nc1ccc(Cl)cc1)c1cccc(OC(=S)N2CCOCC2)c1` was 0.659% (inactive).
`CCn1cc(CN2CCN(CC(C)(C)C)C(CCO)C2)c2ccccc21` (stereo not drawn): the “activity change, negative = inhibition” value is -4.13% (inactive).
The value for `Cc1ccc(-c2ccc(=O)n(Cc3ccc(F)cc3Cl)n2)cc1` was 12.1% (inactive).
The value for `CC(C)(C)c1ccc(C(=O)N2CCN(CCNC(=O)C(=O)Nc3ccc(F)cc3)CC2)cc1` was -4.23% (inactive).
